High-throughput results: PubChem BioAssay, National Center for Advancing Translational Sciences (NCATS)
Compounds with a hit are over-represented: about 21% of the library has one in this group of screens.
D3 antag: qHTS of D3 Dopamine Receptor Antagonist: qHTS; D(3) dopamine receptor (Homo sapiens), P35462; D3R cells, DiscoveRx beta-arrestin luminescence, antagonist mode; active compounds read low; max response, negative = inhibition, %; hit rate 2.5% among 360,000; AID 652054, 2013; in the data active means max response below about -50%; inconclusive means no clear call, values can overlap the other calls; further: on the % scale 0 is the no-effect control and ±100 the full control effect
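Cells expressing the human receptor were seeded at 1500 cells/well, incubated overnight at 37 degrees C in 5% CO2, then exposed to library compounds with dopamine controls for 90 minutes at 37 degrees C before luminescent detection.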
DT40 TDP1 no CPT: qHTS for Inhibitors of human tyrosyl-DNA phosphodiesterase 1 (TDP1): qHTS in cells in absence of CPT; Potency, µM (doses to about 46.2 µM), inactives show at the highest dose activity change, negative = growth inhibition, actives largely listed as inhibitors; hit rate 15% among 420,000; AID 686978, 2013; DT40 Tdp1-/- hTDP1 cells, no CPT, ATP luminescence, 48 h; further: potency means the concentration at half of the fitted maximal effect; on the % scale 0 is the no-effect control and ±100 the full control effect; nearly all actives have a fitted effect of over 55% in size
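Chicken DT40 Tdp1-/- cells stably complemented with human TDP1 were seeded at 400 cells/well with DMSO in place of 20 nM camptothecin. After compound pinning, cells grew at least 48 hr at 37 °C; viability read by CellTiter-Glo luminescence.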
ClpP mod: qHTS Assay for Activators of ClpP; ATP-dependent Clp protease proteolytic subunit (Bacillus subtilis (strain 168)), P80244; purified B. subtilis ClpP, FRET peptide cleavage, 20 min; Potency, µM (top dose mostly 57.5 µM), without a hit: top-dose activity change, negative = active; hit rate 1.9% among 340,000; active means well fitted falling curve with a large enough effect; inconclusive means small, poorly fitted or top-dose-only effect; inactive means no such curve, though single readings can be large or run the other way; further: potency means the concentration at half of the fitted maximal effect; the source files actives as falling curves though it sought activators and does not explain the sign; nearly all actives have a fitted effect of over 65% in size
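Buffer: 100 mM Tris/HCl pH8, 100 mM KCl, 0.05% low protease BSA, 2.5% glycerol, 0.01% Tween-20. ClpP 10 microg/mL final; 20 min RT; delta FRET normalized to ADEP and DMSO controls.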
DRD3 agonist: qHTS of D3 Dopamine Receptor Agonist: qHTS. max activation, %. AID 652048, 2013. D(3) dopamine receptor (Homo sapiens), P35462. D3R DiscoveRx beta-arrestin cells, luminescence, 90 min. hit rate 0.58% among 410,000; in the data active means max activation above about 30%; further: 0% is about no effect
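Cells at 1500/well, incubated overnight, then treated with pinned compounds (dopamine as control) for 90 min at 37 degrees C. DiscoveRx reagent added for 30 - 60 minutes at room temperature; luminescence read.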
DT40 TDP1 CPT: qHTS for Inhibitors of human tyrosyl-DNA phosphodiesterase 1 (TDP1): qHTS in cells in presence of CPT. chicken DT40 Tdp1-/-;hTDP1 cells + 20 nM CPT, ATP luminescence, 48 h. Potency, µM (highest dose often 46.2 µM), for the others: at the top dose activity change, negative = growth inhibition, usual class: inhibitors. hit rate 12% among 420,000; further: potency means the concentration at half of the fitted maximal effect; on the % scale 0 is the no-effect control and ±100 the full control effect; nearly all actives have a fitted effect of over 55% in size
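Chicken DT40 Tdp1-/- cells complemented with human TDP1, 400 cells/well, exposed to compounds plus 20 nM camptothecin for at least 48 h at 37 C; viability read as ATP content by CellTiter-Glo luminescence.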
IL1B secr inh: qHTS for Inhibitors of Inflammasome Signaling: IL-1-beta AlphaLISA Primary Screen; THP-1 LPS/ATP IL-1B secretion, AlphaLISA, 16 h; active compounds read low; activity change, % at 57.5 µM; hit rate 4.7% among 360,000; AID 743279, 2014; in the data active means activity change below about -50%; inconclusive means mostly about -30% to -49%; further: on the % scale 0 is the no-effect control and ±100 the full control effect
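THP-1 cells pretreated 1 hr with compounds (up to 57.5 uM final), then stimulated with LPS (250 ng/mL final) plus ATP (1.25 mM final); secreted IL-1B measured by AlphaLISA after 16 hr, decreased signal indicating inhibition.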
An asterisk follows results filed as active; ? = inconclusive; . = no result given. Unless noted, the call rests on the fitted dose curve; in most records, active means well fitted inhibition curve with a large enough effect; inconclusive means small, poorly fitted or top-dose-only effect; inactive means flat fitted curve, though single readings scatter.

SMILES	D3 antag	DT40 TDP1 no CPT	ClpP mod	DRD3 agonist	DT40 TDP1 CPT	IL1B secr inh
Cc1csc(NC(=O)CSc2nnc3c4ccccc4nc(C(C)(C)C)n23)n1	9	5.8µM*	1%	20	4.6µM*	30
N#CC(c1ccccn1)c1ncc(C(F)(F)F)cc1Cl (centres undefined)	5	-6%	.	-2	8%	-11
CC(=O)Oc1ccc2c(C)c(CC(=O)N3CCN(C(=O)C4COc5ccccc5O4)CC3)c(=O)oc2c1C (centres undefined)	-22	-29%	4%	2	?	-25
Cc1ccc(S(=O)(=O)c2nc(-c3cccs3)oc2SCc2ccc(F)cc2)cc1	.	10µM*	-12%	4	16µM*	.
Cn1c(=O)c2c(nc(Br)n2CC(=O)C23CC4CC(CC(C4)C2)C3)n(C)c1=O	73	18µM*	-3%	3	23µM*	-6
Cc1cccc(N=Nc2c(N)n[nH]c2N)c1	-9	4%	-1%	0	-1%	-25
COCCCn1c(SCC(=O)Nc2ccccc2F)nnc1-c1ccoc1C	9	7%	.	-3	11%	-6
Cc1cc(C)nc(/N=C(\N)Nc2ccc(SC(F)F)cc2)n1	13	12µM*	2%	9	13µM*	0
Cc1ccc(C(=O)c2cn(Cc3ccccc3)c3ccccc3c2=O)cc1	.	21µM*	-1%	-16	23µM*	.
O=C1CC(C(=O)O)(c2ccccc2)c2cccc(F)c21 (centres undefined)	9	-4%	0%	2	7%	35
C=CCNC(=S)N(CC)c1cccc2ccccc12	-4	?	.	6	6%	36
COc1cc(OC)c(NC(=O)Cn2c(=O)c(C(F)(F)F)nc3ccccc32)cc1Cl	.	-2%	-2%	8	7%	.
CC(=O)c1ccc2ccccc2c1OC(=O)c1ccncc1	6	26µM*	40%	3	?	1
Cc1cccc(-c2cccc(NC(=O)C3CCCN(C(=O)c4ocnc4C)C3)c2)c1 (centres undefined)	?	21µM*	1%	-30	23µM*	0
C/C(=N\NC(=O)c1ccccc1)c1ccccc1Br	-13	0.65µM*	.	-6	0.82µM*	0
Cc1ccc(-c2nc3sc(CCNC(=O)c4ccc(C)c(C)c4)c(C)n3n2)cc1	.	-27%	-4%	-6	1%	.
Cc1ccc(OCC(=O)Nc2cccc(S(=O)(=O)N3CCCCCC3)c2)c([N+](=O)[O-])n1	13	16µM*	1%	-10	?	-4
O=P(COCCCCCOCP(=O)(c1ccccc1)c1ccccc1)(c1ccccc1)c1ccccc1	2	18µM*	2%	-5	16µM*	?
O=S1(=O)CCN(C2CCCCCC2)CC1	-6	-14%	-4%	-7	-9%	16
CN(Cc1ccccc1)C(=O)c1ccc(S(=O)(=O)N(C)c2ccccc2)cc1	0	?	0%	-6	?	-8
COCC(C)NC(=O)C(C)Oc1ccccc1 (centres undefined)	-10	-17%	-3%	2	-5%	24
COc1cccc(C(=O)Nc2ccccc2-c2nc(-c3ccc(C)cc3)no2)c1	.	-10%	-8%	0	0%	.
NC(=O)Nc1ccc(Cl)cc1	25	-16%	.	5	-9%	-1
Cc1cc(C(=O)Cn2cnc3ccccc3c2=O)c(C)n1C1CC1	-19	1%	-7%	-3	-2%	-17
CC(C)(C)C#CCn1c(/C=[N+](\[O-])C2CCCCC2)nc2ccccc21	5	18µM*	-14%	0	12µM*	18
SMILES	D3 antag	DT40 TDP1 no CPT	ClpP mod	DRD3 agonist	DT40 TDP1 CPT	IL1B secr inh
CCOC(=O)[C@H]1[C@H]2COc3ccc(C)cc3[C@@H]2N2C(=O)c3ccc(Cl)cc3NC(=O)[C@@]12C	0	?	-17%	-23	?	-2
COc1ccc(NC(=O)C2CCCN2S(=O)(=O)c2cccc3cccnc23)c(OC)c1 (centres undefined)	50	?	-2%	7	?	42
CCOC(=O)c1sc2ccc(S(=O)(=O)N3CCCCC3)cc2c1N	-9	?	-10%	-5	14µM*	-29
C/C(CC(=O)Nc1c(C)cc(C)cc1C)=N\NC(=O)Cc1ccccc1	-5	-7%	.	-9	6%	3
CCOCCn1c(=NC(=O)CSCC(=O)Nc2cc(C)on2)sc2cc(OC)ccc21	-9	6%	-20%	-5	-19%	-3
Cc1cc(C)c(C(CC(=O)c2cccs2)C(C#N)C#N)c(C)c1 (centres undefined)	3	26µM*	.	4	?	-105*
CCc1cccc(C)c1NC(=O)CO/N=C(\C)c1cc2ccccc2o1	11	23µM*	4%	7	18µM*	-2
O=C(Cc1ccccc1)N/N=C/c1ccc2cccc(O)c2n1	-9	2.6µM*	.	-4	2.1µM*	-18
CCOC(=O)c1c(C)oc2ccc(N(C(=O)c3ccncc3)S(=O)(=O)c3ccc(F)cc3C)cc12	.	23µM*	-5%	2	?	.
